Assay [1] concerns the target Lysosomal acid glucosylceramidase (Homo sapiens) (UniProt P04062). Put plainly: Glucocerebrosidase-p2 (AID 348; in the data active means potency below about 10 µM; further: potency means the concentration at half of the fitted maximal effect). To be noted: purified GBA, blue fluorogenic substrate, 40 min. An outline of the steps:
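Compounds titrated from 0.6 nM upwards against 0.2 nM enzyme in pH 5.9 citric acid/KH2PO4, taurocholate, tween-20; blue fluorogenic substrate 80 uM, 40 min room temperature, stopped and read Ex 365/Em 440 for AC50.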

Assay [2] is described as follows: AP1 Signaling Pathway (AID 357; active means well fitted curve in either direction with a large enough effect, not every such curve was filed as active; further: on the % scale 0 is the no-effect control and ±100 the full control effect). Conditions: ME-180 AP-1-bla reporter, EGF-induced, beta-lactamase ratio, 5 h; at 7.69 µM (top of the series) unless noted. The essentials: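 Read-out was the 460nm/530nm emission ratio (excitation 405nm) after CCF4 loading for 2.5 hours at room temperature. Cells carried an AP-1-driven beta-lactamase reporter, were stimulated with EC50 EGF plus compound for 5 hours, and AC50 values came from titrations.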

Assay [3] in a line: Stat Signaling Pathway (AID 446; active means well fitted curve in either direction with a large enough effect, not every such curve was filed as active;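 further: ME-180 cervical cancer cells given 40 pM IL-6 alongside compound; SIE-controlled beta-lactamase reporter measured as 460/530 nm FRET emission ratio; on the % scale 0 is the no-effect control and ±100 the full control effect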). Conditions: ME-180 SIE beta-lactamase reporter, IL-6 stimulated, 5 h; at 7.69 µM (top of the series) unless noted. The essentials: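 ME-180 SIE-bla cells; overnight plating; cpd + IL-6 40 pM, 5 h, 37 C; LiveBLAzer 2.5 h RT; 460/530 nm emission ratio. Normalized to 300 pM IL-6 and 125 nM JAK inhibitor controls.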
The target in assay [4] is Glucocorticoid receptor (Homo sapiens) (UniProt P04150). Put plainly: GR-EFC Redistribution (AID 451; calls by dose curve; further: potency means the concentration at half of the fitted maximal effect). Conditions: CHO-K1 GR-EFC translocation, beta-gal luminescence, 2 h. An outline of the steps:
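CHO-K1 cells expressing nuclear EA and GR-ED fragments of b-gal; compounds titrated up to 46 uM final, 2 h at 37 C. GR nuclear translocation read as complemented b-gal luminescence after 1 h RT detection.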

The target of assay [5] is Mitogen-activated protein kinase 10 (Mus musculus) (UniProt Q61831). Put plainly: JNK3 AlphaScreen Assay (AID 530; active means well fitted curve in either direction with a large enough effect, not every such curve was filed as active;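 further: kinase came from lysate of stimulated human HepG2 cells; signal reports phosphorylation of biotinylated GST-cJun 1-79 at Ser73 with 10 µM ATP; on the % scale 0 is the no-effect control and ±100 the full control effect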). Conditions: JNK3 lysate, c-Jun phosphorylation; series mostly up to 57.1 µM. An outline of the steps:
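Pre-activated (IL-1β/TNFα) JNK3 in HepG2 lysates phosphorylates biotin-GST-cJun(1-79), 10 uM ATP; anti-phospho-cJun(Ser73) AlphaScreen read at room temperature, pH 7.6 Tris buffer. Compounds pre-incubated 15 min as titrations.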

The target of assay [6] is 3',5'-cyclic-AMP phosphodiesterase 4B (Homo sapiens) (UniProt Q07343). In words: qHTS Assay for Inhibitors of PDE-IV (AID 607; active means well fitted activation curve with a large enough effect in the main read-out, with a control signal flat, not every such curve was filed as active; further: % of control where 0% means no effect). Conditions: HEK293 ACTOne CNG channel cells, membrane potential fluorescence; series mostly up to 22.9 µM. An outline of the steps:
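ACTOne HEK293 cells carry a modified cAMP-gated CNG channel and express endogenous PDE4; plated 1000 cells/well, compounds up to 22.9 uM final. Membrane-potential dye fluorescence (ex 535/em 590) was read; parental cells received 10 uM forskolin + 100 uM RO 20-1724.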
(In general: In qHTS, concentration-response curves come from the screen itself.)

The target in assay [7] is Cytochrome P450 2C19 (Homo sapiens) (UniProt P33261). Put plainly: qHTS Assay for Inhibitors and Substrates of Cytochrome P450 2C19 (AID 899). Further: potency means the concentration at half of the fitted maximal effect; nearly all actives have a fitted effect of over 60% in size. To be noted: recombinant CYP2C19, luciferin-H EGE luminescence; series mostly up to 57.1 µM. The essentials: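 Luminescent read-out of luciferin formed from Luciferin-H EGE (10uM, equal to KM). Enzyme 5nM in 50mM KPO4; compound added, 10 min at 37C, then NADPH regenerating system for 60 min at 37C. Full inhibition defined by 57uM ketoconazole.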

Assay [8] can be described thus: qHTS Assay for Lipid Storage Modulators (AID 1519; calls by dose curve). To be noted: Drosophila S3 cells, BODIPY lipid droplet/cell ratio, laser cytometry, cells loaded with oleic acid; for activity change, negative = inhibition: at 57.5 µM (top of the series). An outline of the steps: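 Cells seeded at 5,000 per well were treated with compounds over a concentration series and loaded with oleic acid (400 uM, as added). Lipid droplet fluorescence (488 nm excitation, 500-530 nm channel) was read by laser-scanning cytometry and normalized to 20 uM Triacsin C.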

The nature of assay [9]: Primary qHTS for small molecule stabilizers of the endoplasmic reticulum resident proteome: Secreted ER Calcium Modulated Protein (SERCaMP) assay (AID 1508630). Further: on the % scale 0 is the no-effect control and ±100 the full control effect. Conditions: SH-SY5Y GLuc-SERCaMP (Gaussia luciferase released on ER calcium loss) secretion, thapsigargin, luminescence; series mostly up to 38.4 µM. The essentials: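 GLuc-SERCaMP-expressing SH-SY5Y cells, pretreated 16 h with compound, are challenged with thapsigargin to empty ER calcium stores; after 4 h, coelenterazine is added directly to the medium and luminescence is imaged.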

The target in assay [10] is Cytochrome P450 1A2 (Homo sapiens) (UniProt P05177). Put plainly: p450-cyp1a2 (AID 410; calls by dose curve; further: potency means the concentration at half of the fitted maximal effect;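 on activity change, negative = inhibition: -100% = full effect of reference inhibitor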). To be noted: recombinant CYP1A2, luciferin-ME demethylation, luminescence; series mostly up to 57 µM. The essentials:
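Luminescent readout of luciferin formed from Luciferin-ME by human CYP1A2; data normalized against complete inhibition by 57 uM furafylline. Enzyme 20nM, substrate 100uM at Km, 100mM KPO4 buffer, 60 min reaction at room temperature.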

Assay [11] is described as follows: NFAT Signaling Pathway (AID 444; active means well fitted curve in either direction with a large enough effect, not every such curve was filed as active). To be noted: Jurkat NFAT-bla M1, carbachol, beta-lactamase ratio, 5 h; at 7.69 µM (top of the series) unless noted. The essentials: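 Jurkat cells with NFAT-driven β-lactamase reporter and co-expressed M1 receptor, stimulated with carbachol (final 1 uM, ~EC50), compound titration, 5 h at 37 °C. CCF4 loaded 1 h at RT; 460/530 nm ratio gave %activity and AC50.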

Assay [12] addresses Glucocorticoid receptor (Homo sapiens) (UniProt P04150). In words: GR-GFP Redistribution (AID 450;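 active means compounds whose dose series gives a full or clear partial fitted curve of increased nuclear translocation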; further: potency means the concentration at half of the fitted maximal effect). To be noted: U2OS GR-GFP nuclear translocation, laser cytometry, 2 h.
Assay [13] deals with Cytochrome P450 3A4 (Homo sapiens) (UniProt P08684). In words: qHTS Assay for Activators of Cytochrome P450 3A4 (AID 885). Further: nearly all actives have a fitted effect of over 65% in size. To be noted: recombinant CYP3A4, Luciferin-PPXE luminescence, 60 min; series mostly up to 57.1 µM. An outline of the steps:
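20nM CYP3A4 + 25uM Luciferin-PPXE (=KM), 200mM KPO4; cpd 10 min RT; NADPH regen, 60 min RT; stop w/ detection buffer, 20 min; luminescence. Normalized to 57 uM ketoconazole.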

Assay [14] is described as follows: Confirmation and Secondary Assay for Modulators of Hemoglobin Beta Chain Splicing at IVS2 654 locus (AID 910).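 Further: HeLa cells stably carrying EGFP split by mutant beta-globin IVS2-654 intron; % of control where 0% means no effect.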 Conditions: HeLa EGFP-654 splicing reporter, GFP fluorescence, 48 h; series mostly up to 38.3 µM. An outline of the steps:
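HeLa cells stably expressing EGFP interrupted by β-globin IVS2-654 intron, seeded overnight in Opti-MEM/2% FCS, then treated 2 days at 37 °C. Restored splicing read as total peak GFP intensity per well by laser scanning cytometry (488 nm excitation, 500–520 nm emission); 500 nM antisense PNA as control.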

Assay [15] is described as follows: Confirmation and Secondary Assay for Modulators of Hemoglobin Beta Chain Splicing at IVS2 705 locus (AID 930).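 Further: HeLa cells stably expressing the EGFP-705 splicing reporter; GFP fluorescence per well restored by corrected splicing of the IVS2-705 intron in EGFP; % of control where 0% means no effect.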 Conditions: HeLa EGFP-705 splicing reporter, GFP fluorescence, 48 h; series mostly up to 38.3 µM. The essentials: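 HeLa EGFP-705 reporter; 500 cells/well, o/n 37C 5% CO2; cpd 2 d; 488 ex/500-520 em laser scan; total peak GFP intensity/well. Ref: 500 nM […] antisense PNA.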

Assay [16] addresses Ubiquitin carboxyl-terminal hydrolase 1 (Homo sapiens) (UniProt O94782). Put plainly: Inhibitors of USP1/UAF1: Pilot qHTS (AID 504865).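 Further: rhodamine fluorescence freed from ubiquitin-rhodamine substrate followed over time; top concentration of the series differs between compounds; on the % scale 0 is the no-effect control and ±100 the full control effect; nearly all actives have a fitted effect of over 35% in size.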 Conditions: purified USP1/UAF1, Ub-rhodamine cleavage fluorescence; series mostly up to 54.9 µM. An outline of the steps: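 USP1/UAF1 complex (1nM) preincubated with compound 15 min at room temperature, then Ub-Rho substrate (150nM final) added. Fluorescence read kinetically at 480/540 nm, 6 reads every 60 seconds. Buffer: 50mM HEPES pH 7.8, 0.5mM EDTA, 0.1 mg/ml BSA, 1mM TCEP, 0.01% Tween-20.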

Assay [17] has as its target Cytochrome P450 3A4 (Homo sapiens) (UniProt P08684). Put plainly: qHTS Assay for Inhibitors and Substrates of Cytochrome P450 3A4 (AID 884). Further: potency means the concentration at half of the fitted maximal effect; nearly all actives have a fitted effect of over 50% in size. To be noted: recombinant CYP3A4, Luciferin-PPXE luminescence; series mostly up to 57.1 µM. The essentials:
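20 nM human CYP3A4 with 25 uM Luciferin-PPXE (at KM) in 200 mM KPO4, preincubated 10 min with compound; NADPH regeneration started a 60 min RT reaction. Luciferin detected by luminescence, normalized to 57 uM ketoconazole as full inhibition.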

Assay [18] is described as follows: qHTS Assay for Identification of Small Molecule Agonists for Hypoxia Response Element Signaling Pathway (AID 914; active means well fitted activation curve with a large enough effect in the signal ratio, with a control signal flat, not every such curve was filed as active; the % refers to the signal ratio; further: potency means the concentration at half of the fitted maximal effect). To be noted: ME-180 (cervical carcinoma) HRE-bla reporter, beta-lactamase ratio, CoCl2, 17 h; activation: stronger effect = higher value. The essentials: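 Read-out: CCF4 FRET ratio of 460nm to 530nm emission (excitation 405nm) after 2.5 hours at room temperature, taken from HRE-bla ME-180 cells that had been exposed to compound and EC50 CoCl2 for 17 hours.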

Where [19] appears, read: measured here: cell count channel max response.
The mark [20] stands for this setting: measured here: lipid channel max response.

The structures appear in SMILES notation. Inconclusive results are not listed. Active and inactive are the calls of the source. Unless noted, the call rests on the fitted dose curve; in most records, active means well fitted curve in the direction sought with a large enough effect; inconclusive means small, poorly fitted or top-dose-only effect, or another doubt; inactive means no such curve, though single readings can be large; an effect the other way counts as inactive or inconclusive.

Chain of Lysosomal acid glucosylceramidase (Homo sapiens) (P04062 whole entry, looked up): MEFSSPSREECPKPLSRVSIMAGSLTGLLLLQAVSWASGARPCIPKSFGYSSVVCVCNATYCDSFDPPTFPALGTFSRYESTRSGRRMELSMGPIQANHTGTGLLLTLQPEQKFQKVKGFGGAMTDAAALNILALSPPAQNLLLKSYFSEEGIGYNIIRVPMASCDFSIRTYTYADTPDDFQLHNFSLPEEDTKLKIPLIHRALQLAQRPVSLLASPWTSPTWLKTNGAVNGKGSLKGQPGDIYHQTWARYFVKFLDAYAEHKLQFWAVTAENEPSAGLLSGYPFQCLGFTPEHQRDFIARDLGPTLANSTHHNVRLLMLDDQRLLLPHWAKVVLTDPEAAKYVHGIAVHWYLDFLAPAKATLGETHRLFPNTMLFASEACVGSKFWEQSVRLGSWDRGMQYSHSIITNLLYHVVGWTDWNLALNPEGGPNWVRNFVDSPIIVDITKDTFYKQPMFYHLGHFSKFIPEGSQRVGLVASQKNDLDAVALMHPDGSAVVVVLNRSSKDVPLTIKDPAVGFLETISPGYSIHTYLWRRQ
Chain of Cytochrome P450 3A4 (Homo sapiens) (P08684 whole entry, looked up): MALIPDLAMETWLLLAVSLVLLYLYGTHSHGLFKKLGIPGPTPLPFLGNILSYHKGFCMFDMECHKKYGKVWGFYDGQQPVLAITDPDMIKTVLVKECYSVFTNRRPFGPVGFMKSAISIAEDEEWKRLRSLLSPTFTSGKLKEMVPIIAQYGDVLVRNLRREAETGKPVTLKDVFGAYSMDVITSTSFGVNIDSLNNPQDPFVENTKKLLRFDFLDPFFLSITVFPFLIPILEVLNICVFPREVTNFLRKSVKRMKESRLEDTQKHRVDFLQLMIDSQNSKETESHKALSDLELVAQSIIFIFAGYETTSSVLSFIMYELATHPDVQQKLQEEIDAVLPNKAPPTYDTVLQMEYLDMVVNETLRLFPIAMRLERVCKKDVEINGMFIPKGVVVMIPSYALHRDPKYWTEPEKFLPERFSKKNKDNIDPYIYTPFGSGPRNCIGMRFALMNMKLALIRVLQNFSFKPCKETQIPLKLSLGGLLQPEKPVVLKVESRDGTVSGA
Chain of Cytochrome P450 1A2 (Homo sapiens) (P05177 whole entry, looked up): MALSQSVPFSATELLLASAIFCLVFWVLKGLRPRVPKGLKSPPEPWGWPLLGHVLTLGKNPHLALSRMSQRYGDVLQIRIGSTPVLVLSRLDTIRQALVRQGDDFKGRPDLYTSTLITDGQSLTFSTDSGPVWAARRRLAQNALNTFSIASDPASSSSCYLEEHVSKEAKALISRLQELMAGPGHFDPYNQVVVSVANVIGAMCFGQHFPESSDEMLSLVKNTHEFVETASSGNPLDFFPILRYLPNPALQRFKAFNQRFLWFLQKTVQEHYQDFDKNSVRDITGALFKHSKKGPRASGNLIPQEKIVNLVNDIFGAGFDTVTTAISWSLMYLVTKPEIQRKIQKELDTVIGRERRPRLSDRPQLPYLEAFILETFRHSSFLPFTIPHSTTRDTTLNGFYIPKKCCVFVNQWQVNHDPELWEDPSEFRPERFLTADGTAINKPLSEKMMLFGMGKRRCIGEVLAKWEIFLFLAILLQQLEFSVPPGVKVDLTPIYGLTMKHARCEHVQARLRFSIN
Chain of Glucocorticoid receptor (Homo sapiens) (P04150 whole entry, looked up, the tested form may be a part): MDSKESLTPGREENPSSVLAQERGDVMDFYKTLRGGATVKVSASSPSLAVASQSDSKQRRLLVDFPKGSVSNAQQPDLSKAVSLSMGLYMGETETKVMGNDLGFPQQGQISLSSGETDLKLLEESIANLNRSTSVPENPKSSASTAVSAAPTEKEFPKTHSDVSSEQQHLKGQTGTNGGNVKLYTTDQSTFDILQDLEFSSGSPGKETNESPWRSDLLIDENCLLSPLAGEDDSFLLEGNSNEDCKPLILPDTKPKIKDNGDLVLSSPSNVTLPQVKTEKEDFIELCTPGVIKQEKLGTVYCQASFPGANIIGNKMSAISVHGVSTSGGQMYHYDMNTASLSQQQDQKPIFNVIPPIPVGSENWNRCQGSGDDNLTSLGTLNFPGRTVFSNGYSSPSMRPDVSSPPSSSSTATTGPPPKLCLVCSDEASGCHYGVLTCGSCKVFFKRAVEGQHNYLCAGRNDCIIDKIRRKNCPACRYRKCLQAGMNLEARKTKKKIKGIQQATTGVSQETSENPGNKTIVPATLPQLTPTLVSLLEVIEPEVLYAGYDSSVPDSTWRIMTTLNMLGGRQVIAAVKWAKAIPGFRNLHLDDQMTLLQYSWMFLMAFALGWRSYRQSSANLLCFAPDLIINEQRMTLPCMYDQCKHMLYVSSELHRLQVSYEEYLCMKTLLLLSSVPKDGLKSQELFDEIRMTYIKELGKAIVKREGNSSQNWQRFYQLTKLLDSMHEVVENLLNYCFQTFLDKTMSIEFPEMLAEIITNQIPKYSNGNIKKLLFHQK
Chain of 3',5'-cyclic-AMP phosphodiesterase 4B (Homo sapiens) (Q07343 whole entry, looked up): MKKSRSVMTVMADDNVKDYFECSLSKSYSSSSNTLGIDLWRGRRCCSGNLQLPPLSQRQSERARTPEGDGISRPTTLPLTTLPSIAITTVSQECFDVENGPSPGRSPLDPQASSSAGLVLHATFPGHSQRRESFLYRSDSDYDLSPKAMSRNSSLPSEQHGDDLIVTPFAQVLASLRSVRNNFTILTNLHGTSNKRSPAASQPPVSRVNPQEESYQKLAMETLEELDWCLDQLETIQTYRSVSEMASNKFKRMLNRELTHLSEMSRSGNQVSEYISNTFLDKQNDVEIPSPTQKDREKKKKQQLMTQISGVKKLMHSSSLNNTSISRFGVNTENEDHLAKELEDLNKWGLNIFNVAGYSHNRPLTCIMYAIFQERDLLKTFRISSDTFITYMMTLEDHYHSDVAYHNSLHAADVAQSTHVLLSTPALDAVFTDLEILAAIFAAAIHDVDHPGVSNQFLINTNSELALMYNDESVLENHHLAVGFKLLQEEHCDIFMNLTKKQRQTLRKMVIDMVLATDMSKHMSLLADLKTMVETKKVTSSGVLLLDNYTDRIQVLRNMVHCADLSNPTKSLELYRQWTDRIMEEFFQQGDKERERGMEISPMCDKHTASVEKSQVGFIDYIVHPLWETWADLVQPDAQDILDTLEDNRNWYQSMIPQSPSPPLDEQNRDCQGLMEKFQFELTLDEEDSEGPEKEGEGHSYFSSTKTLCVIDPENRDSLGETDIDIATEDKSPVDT
Chain of Ubiquitin carboxyl-terminal hydrolase 1 (Homo sapiens) (O94782 whole entry, looked up): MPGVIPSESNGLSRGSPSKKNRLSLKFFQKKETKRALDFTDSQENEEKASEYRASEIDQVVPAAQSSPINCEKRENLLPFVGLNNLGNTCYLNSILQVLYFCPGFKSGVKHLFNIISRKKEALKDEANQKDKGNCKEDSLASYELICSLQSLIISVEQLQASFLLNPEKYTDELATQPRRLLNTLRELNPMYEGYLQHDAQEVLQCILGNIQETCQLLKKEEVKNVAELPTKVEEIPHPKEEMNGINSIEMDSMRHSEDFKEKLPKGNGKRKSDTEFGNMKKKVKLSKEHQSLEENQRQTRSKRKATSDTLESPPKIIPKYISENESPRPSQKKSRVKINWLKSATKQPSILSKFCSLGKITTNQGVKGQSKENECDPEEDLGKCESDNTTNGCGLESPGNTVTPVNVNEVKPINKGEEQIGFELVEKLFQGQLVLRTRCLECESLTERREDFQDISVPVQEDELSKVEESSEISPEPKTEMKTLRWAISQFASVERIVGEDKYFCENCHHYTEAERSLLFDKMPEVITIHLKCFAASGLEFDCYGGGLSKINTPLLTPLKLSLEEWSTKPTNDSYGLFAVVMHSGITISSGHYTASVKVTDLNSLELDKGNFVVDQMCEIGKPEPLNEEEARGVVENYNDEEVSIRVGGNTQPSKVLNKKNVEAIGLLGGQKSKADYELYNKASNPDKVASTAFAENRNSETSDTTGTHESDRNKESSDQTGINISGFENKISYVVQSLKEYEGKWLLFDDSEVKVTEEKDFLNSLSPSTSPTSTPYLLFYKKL
Chain of Cytochrome P450 2C19 (Homo sapiens) (P33261 whole entry, looked up): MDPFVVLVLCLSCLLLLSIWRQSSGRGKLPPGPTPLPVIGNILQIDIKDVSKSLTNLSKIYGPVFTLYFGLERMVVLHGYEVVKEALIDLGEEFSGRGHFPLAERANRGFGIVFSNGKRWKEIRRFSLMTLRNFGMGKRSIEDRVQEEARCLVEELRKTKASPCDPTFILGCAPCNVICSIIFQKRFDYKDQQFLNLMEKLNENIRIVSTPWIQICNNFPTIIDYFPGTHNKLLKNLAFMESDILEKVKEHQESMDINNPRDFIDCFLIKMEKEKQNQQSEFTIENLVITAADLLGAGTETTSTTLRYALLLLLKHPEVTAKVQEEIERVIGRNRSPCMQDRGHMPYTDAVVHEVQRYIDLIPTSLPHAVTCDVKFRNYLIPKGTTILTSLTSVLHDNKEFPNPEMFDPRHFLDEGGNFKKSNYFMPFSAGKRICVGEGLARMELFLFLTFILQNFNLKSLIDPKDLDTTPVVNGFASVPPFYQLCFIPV

For the molecule `COC(=O)N1CCC2(CCCN(c3ccccn3)C2)CC1`, the Potency in [1] is > 11.4 µM (inactive); in assay [4] it was > 46 µM (inactive); in assay [7] it was 3.16 µM (active). Besides, the activity change, negative = inhibition in assay [2] is -5.95% (inactive); in [8], 1.3% (inactive). In [3], the activity, negative = inhibition is -6.11% (inactive). In addition, the Potency entry in assay [5] and in [6] was “inactive” each time. Moreover, the max response is 13.5% in [8] (setting [19]) and 15.8% in assay [8] (setting [20]). Further, in assay [9], the result was inactive.

On to `COc1ccccc1CNc1ncncc1-c1ccccc1C`, for which the Potency in assay [1] was > 11.4 µM (inactive); in assay [10], 7.94 µM (active); in assay [12], > 46 µM (inactive); in assay [4], > 46 µM (inactive); in assay [7], 3.98 µM (active). For the same molecule, the activity change, negative = inhibition in [11] was -19.5% (inactive); in assay [8] it was 9.38% (inactive). The activity, negative = inhibition in assay [3] was 12.8% (inactive). The Potency result in assay [5], in assay [6], in [13], in [14] and in [16] was “inactive” in each case. The outcome in assay [15] and in [9] was inactive. The values for the max response in assay [8] (setting [19]) and in assay [8] (setting [20]) were -3.12% and 5.51%, respectively.

For `O=C(c1cnccn1)N1CCC2(CCCN(C(c3ccccc3)c3ccccc3)C2)CC1`, the Potency was > 11.4 µM (inactive) in assay [1], 20 µM (active) in assay [10], > 46 µM (inactive) in assay [4] and 1.58 µM (active) in [17]. Besides, the activity, negative = inhibition in assay [3] was 14% (inactive). The Potency result in [5] and in [13] was “inactive” each time. In addition, the activity change, negative = inhibition in [8] was 0.62% (inactive). Also, the max response turned out to be 6.86% in assay [8] (setting [19]) and 7.68% in assay [8] (setting [20]). In addition, the outcome in assay [9] was inactive.

As for `CN(C)Cc1ccccc1-c1ccc2ncnc(N3CCOCC3)c2c1`, the Potency in assay [1] was > 11.4 µM (inactive); in assay [12], > 46 µM (inactive); in assay [4], > 46 µM (inactive). Besides, the activity change, negative = inhibition in assay [11] is 2.99% (inactive); in assay [8], 9.22% (inactive). Besides, in [3], the activity, negative = inhibition is 12.4% (inactive). The Potency result in [5], in assay [13], in assay [14] and in assay [16] was “inactive” in each case. Besides, the outcome in assay [15] and in assay [9] was inactive. Also, the values for the max response in assay [8] (setting [19]) and in [8] (setting [20]) were 6.66% and 17.3%, respectively.

Consider `COc1ccc(-c2nc3cnc(N4CCNCC4)nc3n(CCC#N)c2=O)cc1`, for which the Potency was > 11.4 µM (inactive) in assay [1]; 15.8 µM (active) in assay [10]; > 9.22 µM (inactive) in [12]; > 46 µM (inactive) in [4]; 3.16 µM (active) in assay [18]. Also, the Potency result in [5], in assay [6] and in assay [13] was “inactive” in each case. The activity change, negative = inhibition in [8] is 4.58% (inactive). The max response in [8] (setting [19]) is 17%; in assay [8] (setting [20]) it was 25%. Besides, in assay [9], the outcome was inactive.

As to `CC(C)CN1CCCC2(CCN(C(=O)c3cnccn3)CC2)C1`, the results for the Potency in assay [1] and in [4] were > 11.4 µM (inactive) and > 46 µM (inactive), respectively. The Potency result in assay [10], in assay [5], in [6] and in [13] was “inactive” each time. The activity, negative = inhibition in assay [3] is 7.99% (inactive). In assay [8], the activity change, negative = inhibition was 1.42% (inactive). Moreover, the figures for the max response in [8] (setting [19]) and in assay [8] (setting [20]) were 5.13% and 9.23%, respectively. Further, the result in assay [9] was inactive.

As to `O=C(c1ccncc1)N1CCC2(CC1)CN(c1ccccn1)C2`, the Potency in [1] was > 11.4 µM (inactive); in [4] it was > 46 µM (inactive). The results for the activity change, negative = inhibition in assay [2] and in [8] were 24.8% (inactive) and 3.6% (inactive), respectively. Also, the Potency result in assay [5] and in [6] was “inactive” each time. Further, the max response was found to be 0.68% in [8] (setting [19]) and 6.79% in assay [8] (setting [20]). Also, in assay [9], the result was inactive.

The values above are taken from PubChem BioAssay (NCATS).
